From PubChem BioAssay
Calls of active or inactive are those of the source. Unless noted, no rule for the calls is given here.

Tests used:
[1] = system: Wnt5a (protein binding on small-molecule microarray); assay: small molecules binding Wnt5a protein – biophysical, small-molecule microarray, 635/667 nm fluorescence, primary screen (AID 1142); settings: 635 nm fluorescence, higher = more signal;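 also: fluorescence read at 667 nm with signal to noise per printed feature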
[2] = ATP-based viability of Huh7 replicon cells – cell-based, CellTiter-Glo luminescence, basal, 48 h, cytotoxicity control for HCV replication inhibitor project, primary screen (AID 1143); settings: higher = more signal, called active from +8 up or from −8 down;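 also: Huh7 hepatoma cells carrying a hepatitis C replication reporter with no stimulus; test concentration not given here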
[3] = Pseudomonas biofilm growth suppression – PAO1 strain, BacTiter-Glo luminescence, LB-PBS, primary screen (AID 1144); settings: P. aeruginosa PAO1 biofilm, 12 h, higher = more signal
[4] = basal CRE-LacZ reporter activity in PC12 – cell-based, unstimulated, primary screen (AID 1145); settings: no forskolin, luminescence, 4.5 h, higher = more signal, called active from +8 up or from −8 down
[5] = forskolin-driven CRE-LacZ activity in PC12 – cell-based, CRE-LacZ reporter, forskolin-stimulated, primary screen (AID 1146); settings: luminescence, 4.5 h, higher = more signal, called active from +8 up or from −8 down;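 also: PC12 cells with 6xCRE LacZ reporter stimulated by forskolin 10 µM; beta-galactosidase reporter signal reflecting CREB driven transcription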
[6] = molecular target: Streptavidin (Streptomyces avidinii) (UniProt P22629); assay: compounds binding control protein streptavidin – biophysical, small-molecule microarray, 635/667 nm fluorescence, artefact control for SMM compound annotation, primary screen (AID 1147); settings: higher = more signal;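 also: signal reflects streptavidin binding to arrayed compounds as a control protein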
[7] = probe aInhba binding on compound microarray – biochemical, small-molecule microarray, 635/667 nm fluorescence, primary screen (AID 1148); settings: higher = more signal;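 also: score merges 667nm spot fluorescence with signal-to-noise for antibody binding to printed compounds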
Torsin-1A (Homo sapiens) [8] = molecular target: Torsin-1A (Homo sapiens) (UniProt O14656); assay: TOR1A wild-type binding on microarray – cell lysate, small-molecule microarray, lysate, 635/667 nm, primary screen (AID 1149); settings: COS7 hTOR1A-WT lysate, 635 nm fluorescence, higher = more signal
Torsin-1A (Homo sapiens) [9] = molecular target: Torsin-1A (Homo sapiens) (UniProt O14656); assay: torsin A mutant lysate binding on microarrays – cell lysate, small-molecule microarray, COS7 lysate, 635/667 nm fluorescence, primary screen (AID 1150); settings: COS7 hTOR1A mutant lysate, 635 nm fluorescence, higher = more signal;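 also: score pools 667 nm emission and signal to noise measuring lysate protein binding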
[10] = system: Sonic hedgehog protein (Shh); assay: Sonic hedgehog microarray binding compounds – biochemical, small-molecule microarray, 635/667 nm fluorescence, primary screen (AID 1151); settings: 635 nm fluorescence, higher = more signal;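 also: Shh protein binding to compounds spotted on small-molecule microarray slides; score combines spot fluorescence intensity with signal-to-noise across triplicate slides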
[11] = optical density shifts of acrAB sulA E. coli – strain DRC41, OD650, 48 h, E. coli filamentation inducer project, primary screen (AID 1152); settings: higher = more signal, called active from +8 up or from −8 down;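 also: E. coli MC1000 strain DRC41 lacking acrAB efflux pump and sulA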
[12] = probe aLefty1 binding on compound microarray – biochemical, small-molecule microarray, 635/667 nm fluorescence, primary screen (AID 1153); settings: higher = more signal;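 also: score merges spot fluorescence with signal-to-noise ratio from the scanned slide images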
[13] = plasmodial surface anion channel blockers, osmotic lysis – cell-based, P. falciparum Indochina, OD700, 1 h, primary screen (AID 1154); settings: P. falciparum Indochina infected RBC osmotic lysis, higher = more signal, called active from +8 up or from −8 down
[14] = plasmodial surface anion channel blockers, osmotic lysis – cell-based, P. falciparum Indochina, OD700, 2 h, primary screen (AID 1155);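 also: lysis reports solute entry through the parasite surface anion channel PSAC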; settings: P. falciparum Indochina infected erythrocytes, higher = more signal, called active from +8 up or from −8 down
[15] = changes in parasitized red cell lysis, either direction – P. falciparum Indochina, OD700, 3 h, PSAC antagonist project, primary screen (AID 1156); settings: P. falciparum-infected erythrocytes, osmotic lysis, higher = more signal, called active from +8 up or from −8 down
[16] = plasmodial surface anion channel blockers, osmotic lysis – cell-based, P. falciparum Indochina, OD700, 18 h, primary screen (AID 1157); settings: P. falciparum Indochina infected erythrocytes, osmotic lysis OD700, 18 h; higher = more signal, called active from +8 up or from −8 down
[17] = S6 kinase pathway phospho-S6 level changes – cell-based, A549, cytoblot, luminescence, serum-stimulated, primary screen (AID 1158); settings: 5 h, higher = more signal;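 also: serum-stimulated A549 lung adenocarcinoma cells; signal is phosphorylated S6 detected by cytoblot immunostaining with HRP secondary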
[18] = molecular target: NADPH oxidase 2 (Homo sapiens) (UniProt P04839); assay: compounds shifting NOX2 Amplex Red fluorescence – cell-based, HEK293-NOX2, PMA-stimulated, NOX inhibitor project, primary screen (AID 1159); settings: 45 min, higher = more signal, called active from +8 up or from −8 down; also: test concentration not given here
[19] = molecular target: NADPH oxidase 4 (Homo sapiens) (UniProt Q9NPH5); assay: compounds shifting NOX4 Amplex Red fluorescence – cell-based, HEK293-NOX4, tetracycline-induced, NOX inhibitor project, primary screen (AID 1160); settings: HEK293-NOX4, Amplex Red H2O2 fluorescence, 45 min; higher = more signal, called active from +8 up or from −8 down
[20] = molecular target: NADPH oxidase 5 (Homo sapiens) (UniProt Q96PH1); assay: compounds shifting NOX5 Amplex Red fluorescence – cell-based, HEK293-NOX5, NOX inhibitor project, primary screen (AID 1161); settings: HEK293-NOX5, ionomycin, 45 min, higher = more signal
Sequence of NADPH oxidase 5 (Homo sapiens) (Q96PH1 whole entry, looked up): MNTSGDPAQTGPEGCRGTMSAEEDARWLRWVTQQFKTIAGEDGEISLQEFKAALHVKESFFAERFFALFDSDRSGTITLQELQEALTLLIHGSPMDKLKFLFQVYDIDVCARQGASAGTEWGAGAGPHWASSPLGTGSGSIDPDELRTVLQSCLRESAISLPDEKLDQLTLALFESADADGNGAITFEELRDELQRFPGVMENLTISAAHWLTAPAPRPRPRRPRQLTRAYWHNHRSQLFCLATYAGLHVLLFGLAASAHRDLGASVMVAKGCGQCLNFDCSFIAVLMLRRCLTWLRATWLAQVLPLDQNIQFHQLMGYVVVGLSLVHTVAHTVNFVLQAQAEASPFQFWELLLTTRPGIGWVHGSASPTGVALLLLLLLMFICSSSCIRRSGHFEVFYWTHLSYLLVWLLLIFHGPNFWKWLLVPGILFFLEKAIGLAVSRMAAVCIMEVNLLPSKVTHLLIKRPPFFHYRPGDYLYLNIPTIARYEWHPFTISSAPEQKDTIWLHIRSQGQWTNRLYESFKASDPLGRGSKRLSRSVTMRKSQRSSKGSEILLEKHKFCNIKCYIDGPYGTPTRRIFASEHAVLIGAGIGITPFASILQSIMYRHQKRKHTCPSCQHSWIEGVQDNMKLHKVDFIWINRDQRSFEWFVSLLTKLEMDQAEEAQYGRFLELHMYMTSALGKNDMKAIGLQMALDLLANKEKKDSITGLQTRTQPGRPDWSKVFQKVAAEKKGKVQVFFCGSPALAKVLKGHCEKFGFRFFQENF

Sequence of NADPH oxidase 2 (Homo sapiens) (P04839 whole entry, looked up): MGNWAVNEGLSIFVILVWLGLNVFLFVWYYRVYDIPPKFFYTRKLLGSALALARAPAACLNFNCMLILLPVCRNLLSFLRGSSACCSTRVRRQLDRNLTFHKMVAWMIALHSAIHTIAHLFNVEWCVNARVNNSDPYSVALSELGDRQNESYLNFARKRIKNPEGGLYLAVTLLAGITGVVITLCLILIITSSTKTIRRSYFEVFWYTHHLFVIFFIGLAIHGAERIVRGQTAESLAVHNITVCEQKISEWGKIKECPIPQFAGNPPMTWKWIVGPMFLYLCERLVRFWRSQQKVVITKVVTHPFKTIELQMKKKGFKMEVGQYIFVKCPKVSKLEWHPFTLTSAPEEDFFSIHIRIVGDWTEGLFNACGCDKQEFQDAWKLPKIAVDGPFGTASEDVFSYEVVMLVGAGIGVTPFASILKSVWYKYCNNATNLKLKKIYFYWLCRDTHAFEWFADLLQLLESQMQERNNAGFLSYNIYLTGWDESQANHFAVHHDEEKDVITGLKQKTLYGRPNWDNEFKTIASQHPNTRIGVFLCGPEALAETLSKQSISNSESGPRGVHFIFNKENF
Sequence of Torsin-1A (Homo sapiens) (O14656 whole entry, looked up): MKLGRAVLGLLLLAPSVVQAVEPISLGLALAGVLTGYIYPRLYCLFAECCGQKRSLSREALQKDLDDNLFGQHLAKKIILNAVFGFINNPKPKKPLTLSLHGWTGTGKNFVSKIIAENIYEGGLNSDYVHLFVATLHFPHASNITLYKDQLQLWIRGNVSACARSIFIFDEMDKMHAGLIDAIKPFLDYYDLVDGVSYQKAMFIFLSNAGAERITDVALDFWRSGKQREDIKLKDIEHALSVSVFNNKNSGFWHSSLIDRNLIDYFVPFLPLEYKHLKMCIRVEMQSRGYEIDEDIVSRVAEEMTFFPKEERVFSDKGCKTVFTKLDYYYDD
Sequence of NADPH oxidase 4 (Homo sapiens) (Q9NPH5 whole entry, looked up): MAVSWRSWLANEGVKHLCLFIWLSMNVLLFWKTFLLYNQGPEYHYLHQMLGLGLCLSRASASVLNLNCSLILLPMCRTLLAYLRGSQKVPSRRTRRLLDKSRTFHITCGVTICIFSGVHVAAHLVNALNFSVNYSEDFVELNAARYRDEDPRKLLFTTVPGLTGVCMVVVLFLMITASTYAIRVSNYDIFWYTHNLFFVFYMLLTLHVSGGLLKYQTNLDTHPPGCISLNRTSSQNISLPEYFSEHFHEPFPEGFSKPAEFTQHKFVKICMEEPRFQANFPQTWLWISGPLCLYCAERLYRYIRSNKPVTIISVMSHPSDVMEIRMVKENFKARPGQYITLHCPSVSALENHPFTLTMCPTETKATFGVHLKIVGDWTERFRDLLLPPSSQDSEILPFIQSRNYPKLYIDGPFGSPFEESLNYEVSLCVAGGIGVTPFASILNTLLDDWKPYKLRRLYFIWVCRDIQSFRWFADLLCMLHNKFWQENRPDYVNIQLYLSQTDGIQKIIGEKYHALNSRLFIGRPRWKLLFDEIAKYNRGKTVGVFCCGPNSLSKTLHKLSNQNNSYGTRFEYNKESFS
Sequence of Streptavidin (Streptomyces avidinii) (P22629 whole entry, looked up): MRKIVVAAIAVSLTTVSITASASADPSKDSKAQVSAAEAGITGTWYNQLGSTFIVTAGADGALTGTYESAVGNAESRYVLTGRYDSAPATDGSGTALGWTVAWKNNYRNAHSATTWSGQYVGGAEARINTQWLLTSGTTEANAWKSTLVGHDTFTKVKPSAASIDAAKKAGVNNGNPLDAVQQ

| Structure (SMILES) | composite z-score [1] | z-score [2] | z-score [3] | z-score [4] | z-score [5] | composite z-score [6] | composite z-score [7] | composite z-score (Torsin-1A (Homo sapiens) [8]) | composite z-score (Torsin-1A (Homo sapiens) [9]) | composite z-score [10] | z-score [11] | composite z-score [12] | z-score [13] | z-score [14] | z-score [15] | z-score [16] | z-score [17] | z-score [18] | z-score [19] | z-score [20] |
| --- | --- | --- | --- | --- | --- | --- | --- | --- | --- | --- | --- | --- | --- | --- | --- | --- | --- | --- | --- | --- |
| COc1ccc([Si](C)(C)[C@H]2[C@H](CCO)O[C@@]3(C(=O)N(Cc4ccc(NC(=O)[C@H](C)O)cc4)c4ccccc43)[C@@H]2C)cc1 | 0.185 | -8.05 (active) | -0.159 (inactive) | 5 (inactive) | -1.71 (inactive) | 0.674 | -0.0405 | 0.189 | 0.753 | 0.785 | 0.0546 (inactive) | -0.0984 | 29.9 (active) | 25.8 (active) | 2.52 (inactive) | 2.46 (inactive) | 1.27 | 0.25 (inactive) | 1.39 (inactive) | -0.66 |
| COc1ccc([Si](C)(C)[C@@H]2[C@@H](CC(=O)N3Cc4ccccc4C[C@H]3CO)O[C@]3(C(=O)N(Cc4cccc(N5CCOC5=O)c4)c4ccccc43)[C@H]2C)cc1 | 0.244 | -4.12 (inactive) | 0.291 (inactive) | -0.491 (inactive) | -0.318 (inactive) | -0.281 | -0.0581 | 0.846 | 0.737 | 2.11 | -0.207 (inactive) | 0.647 | 5.29 (inactive) | 1.06 (inactive) | 0.599 (inactive) | 0.548 (inactive) | 0.114 | -2.65 (inactive) | 1.1 (inactive) | -1.02 |
| O=C(NC1CC1)[C@@H]1c2ccccc2C(=O)N(Cc2cc(C(F)(F)F)cc(C(F)(F)F)c2)[C@H]1c1ccc(CO)cc1 | -0.0738 | -4.67 (inactive) | 0.0176 (inactive) | 1.14 (inactive) | -1.05 (inactive) | 0.0581 | -0.248 | -0.73 | -0.727 | 0.658 | -0.0602 (inactive) | -0.308 | 2.63 (inactive) | 0.26 (inactive) | 1.12 (inactive) | -0.558 (inactive) | 2.41 | -0.397 (inactive) | -1.17 (inactive) | -2.23 |
| CO[C@H]1O[C@H](CO)[C@@H](OC(=O)Nc2ccccc2)[C@H](OC(=O)Nc2ccccc2)[C@H]1OC(=O)Nc1ccccc1 | 0.664 | -4.39 (inactive) | -1.41 (inactive) | 1.04 (inactive) | -2.64 (inactive) | 0.0545 | 0.0343 | -0.196 | 1.07 | 0.78 | 0.492 (inactive) | 0.264 | 4.11 (inactive) | 1.04 (inactive) | 0.406 (inactive) | 0.912 (inactive) | 0.22 | -7.66 (inactive) | -1.15 (inactive) | -2.32 |
| C=CCNC(=O)[C@H]1[C@@H]2C(=O)O[C@@H](c3ccccc3)[C@@H](c3ccccc3)N2[C@@H](c2ccc(OCCO)cc2)[C@]12C(=O)Nc1ccc(C#CC3(O)CCCCCC3)cc12 | 0.564 | -3.3 (inactive) | 0.15 (inactive) | -0.329 (inactive) | 0.566 (inactive) | 0.618 | 0.108 | 0.406 | 0.564 | 1.31 | 0.803 (inactive) | 0.523 | 2.48 (inactive) | 1.54 (inactive) | -0.441 (inactive) | 0.311 (inactive) | 0.977 | 1.94 (inactive) | 1.18 (inactive) | 0.902 |
| OCCCC1=CC(c2ccc(CN3CCCC3)cc2)N(Cc2cccc(OC(F)(F)F)c2)CC1 (stereo not given) | -0.131 | -9.01 (active) | 0.697 (inactive) | -0.0884 (inactive) | 0.593 (inactive) | -0.69 | -0.0791 | 0.265 | -0.165 | 0.365 | -2.64 (inactive) | 0.286 | 3.61 (inactive) | 0.935 (inactive) | 0.524 (inactive) | 0.749 (inactive) | -0.791 | -5.61 (inactive) | -2.06 (inactive) | -2.16 |
| CN1C(=O)C2C(C3CC3)C=C3CN(Cc4cccc(Cl)c4)[C@@H]([C@@H](O)Cc4ccccc4)C3C2C1=O (stereo not given in full) | -0.103 | -1.85 (inactive) | -0.0257 (inactive) | 5.58 (inactive) | 0.349 (inactive) | 0.599 | -0.0221 | 0.667 | 0.342 | 1.78 | 1.14 (inactive) | 0.2 | 8.18 (active) | 1.25 (inactive) | 1.57 (inactive) | 0.918 (inactive) | 0.775 | -0.38 (inactive) | 0.0765 (inactive) | 0.168 |
| COc1ccc(C(=O)Nc2ccc(CN3C(=O)[C@@]4(O[C@@H](CCn5cc(CCO)nn5)[C@H]([Si](C)(C)c5ccc(OC)cc5)[C@H]4C)c4ccccc43)cc2)cc1 | 0.236 | -7.97 (inactive) | 0.173 (inactive) | 6.94 (inactive) | -0.632 (inactive) | 0.421 | -0.0791 | 0.671 | 0.411 | 1.4 | -2.53 (inactive) | 0.232 | 27.6 (active) | 16.4 (active) | 2.35 (inactive) | 1.43 (inactive) | -0.368 | -1.81 (inactive) | 0.515 (inactive) | 3.12 |
| CC(=O)NCCCC[C@@H]1NC(=O)[C@H]2C[C@@H](C(=O)NCCCCCCNC(=O)CS)[C@@H](c3cccc(OCCO)c3)N2C1=O | 0.538 | 0.348 (inactive) | -0.286 (inactive) | -0.813 (inactive) | -0.78 (inactive) | -0.64 | -0.0448 | 1.43 | 1.22 | 1.32 | -0.337 (inactive) | -0.101 | 3.07 (inactive) | 0.858 (inactive) | 1.18 (inactive) | 0.448 (inactive) | -0.754 | 1.6 (inactive) | -0.667 (inactive) | 0.443 |
